Experimental data taken from PubChem BioAssay.

experiment: CREB reporter modulators without forskolin, primary screen, cell-based, PC12, CRE-LacZ reporter, unstimulated (AID 1145); settings: no forskolin, luminescence, 4.5 h, higher = more signal, called active from +8 up or from −8 down

z-score, inactive:
NC(=O)NCC#Cc1ccc2c(c1)[C@]1(C(=O)N2)[C@H](C(=O)Nc2nc3ccccc3s2)[C@H]2C(=O)O[C@H](c3ccccc3)[C@H](c3ccccc3)N2[C@@H]1c1ccc(O)cc1 -1.15, O=C1NC(=O)C2C1C=CC(C(O)c1ccc(Br)cc1)N2Nc1ccccn1 (stereo unspecified) -0.322, [N-]=[N+]=Nc1ccccc1[C@H]1OC(c2ccc(OCCCO)cc2)=N[C@@]1(CCS(=O)(=O)c1ccccc1)C(=O)N1CCCCC1 0.47, CC(C)C(CO)N1C(=O)[C@]2(C)C3C(=O)OCCC/C=C\[C@H]3OC23C=CCN(c2ccc(Cl)cc2)C(=O)[C@@H]13 (stereo partly specified) -0.358, C=C[C@@H](C)[C@H](OC(=O)Nc1ccc(SC)cc1)c1ccc(OCCO)cc1 0.861, [N-]=[N+]=NCc1ccccc1C[C@@]1(C(=O)NCCN2CCOCC2)N=C(c2ccc(OCCCO)cc2)O[C@@H]1c1ccccc1N=[N+]=[N-] 0.69, CC(=O)N1Cc2ccccc2C[C@]2(N=C(c3ccc(OCCCO)cc3)O[C@@H]2c2ccccc2)C1=O 1.13, O=C1c2ccccc2[C@](Cc2ccccc2I)(C(=O)NCCN2CCOCC2)[C@H](c2ccc(CO)cc2)N1Cc1ccccc1 0.649, Cc1ccc(S[C@]2(C(=O)NC(C)C)CC(=O)N(Cc3ccccc3C(F)(F)F)[C@@H]2c2ccc(CO)cc2I)cc1 -0.141, CCOC(=O)[C@H]1C/C=C/C[C@H](C(=O)OCC)C(=O)O[C@H]2[C@@H](OC)O[C@H](CO)[C@@H](OC(=O)Nc3ccc(OC)cc3)[C@@H]2OC1=O 0.484, C[C@]1(C(=O)NCCN2CCOCC2)c2ccccc2C(=O)N(Cc2ccc(OC(F)(F)F)cc2)[C@H]1c1ccc(CO)cc1 -0.412, C=CC[C@]1(C(=O)N(C)C)N=C(c2ccc(OCCCO)cc2)O[C@H]1c1ccccc1N=[N+]=[N-] 1.99, COc1ccc([Si](C)(C)[C@H]2[C@H](CCO)O[C@@]3(C(=O)N(Cc4cccc(N5CCCCC5=O)c4)c4ccccc43)[C@@H]2C)cc1 2.39, C=CC[C@H](OC(=O)Nc1ccc(OC)cc1)c1ccc(O)c2ccccc12 0.935, CC(C)N1CC=CC23O[C@@H]4C=CCOC(=O)[C@@H]4[C@H]2C(=O)N(C(C)CO)[C@@H]3C1=O (stereo partly specified) -0.619, COCCOC(=O)N1C(=O)[C@@]2(c3cc(C#CCNC(N)=O)ccc31)[C@H](C(=O)N1CCCCCCC1)[C@H]1C(=O)O[C@H](c3ccccc3)[C@H](c3ccccc3)N1[C@@H]2c1ccc(O)cc1 -0.0526, COc1ccc(C(O)C2C=CC3C(=O)N(c4ccccc4)C(=O)C3N2Nc2ccccc2)cc1OCc1ccccc1 (stereo unspecified) 0.0535, C=CC[C@@H](OC(=O)Nc1ccc(OC)cc1)c1ccc(OCCO)cc1 1.29, O=C1O[C@@H](c2ccccc2)[C@@H](c2ccccc2)N2[C@@H](c3ccc(O)cc3)[C@]3(C(=O)Nc4ccccc43)[C@@H](C(=O)Nc3nc4ccccc4s3)[C@H]12 0.389, COCCCNC(=O)[C@]1(Cc2ccccc2N=[N+]=[N-])N=C(c2ccc(OCCCO)cc2)O[C@@H]1c1ccccc1N=[N+]=[N-] 0.432, O=C1OC[C@@H](c2ccccc2)N2CC(/C=C/c3ccccc3)=CC12 (stereo partly specified) 0.945, CC(C)CNC(=O)[C@@]1(c2ccc([N+](=O)[O-])cc2)CC(=O)N(C2CCCCC2)[C@@H]1c1ccc(CO)cc1I 0.324, COCCOC(=O)N1C(=O)[C@@]2(c3cc(C#Cc4ccc(OC)cc4)ccc31)[C@H](C(=O)N1CCCCCCC1)[C@H]1C(=O)O[C@H](c3ccccc3)[C@H](c3ccccc3)N1[C@@H]2c1ccc(O)cc1 -1.02, COCCCNC(=O)[C@]1(Cc2ccccc2CN=[N+]=[N-])N=C(c2ccc(OCCCO)cc2)O[C@@H]1c1ccccc1 -0.0667, C=CCC(OC(C)=O)[C@@H]1[C@@H](N(Cc2cc3ccccc3o2)C(=O)Cc2ccc(F)cc2)c2cc(OCCCO)ccc2N1C(=O)c1ccc2ccccc2n1 (stereo partly specified) 3.16, CCN(CC)c1ccc(N2CC=CC34O[C@@H]5/C=C\CCC(C)OC(=O)C5[C@H]3C(=O)N(CCO)[C@@H]4C2=O)cc1 (stereo partly specified) 0.195, CCOC(=O)C[C@H]1[C@H](OC(=O)Cc2ccc3c(c2)OCO3)[C@@H](NC(=O)Cc2ccc(OC)cc2)c2cc(OCCCO)ccc2N1C(=O)c1ccccc1 0.222

experiment: CREB reporter modulators under forskolin, primary screen, cell-based, PC12, CRE-LacZ reporter, forskolin-stimulated (AID 1146); settings: luminescence, 4.5 h, higher = more signal, called active from +8 up or from −8 down;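 note: PC12 cells with 6xCRE LacZ reporter stimulated by forskolin 10 µM; beta-galactosidase reporter signal reflecting CREB driven transcription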

z-score, inactive:
O=C1O[C@@H](c2ccccc2)[C@@H](c2ccccc2)N2[C@@H](c3ccccc3OCCO)[C@]3(C(=O)Nc4ccccc43)[C@@H](C(=O)NC[C@H](O)c3ccccc3)[C@H]12 4.03, COCCOC(=O)N1C(=O)[C@@]2(c3cc(C#CC4=CCCCC4)ccc31)[C@H](c1ccccc1OCCO)N1[C@H](c3ccccc3)[C@H](c3ccccc3)OC(=O)[C@H]1[C@@H]2C(=O)N1CCc2cc(OC)c(OC)cc2C1 0.904, Cc1ccc(S[C@]2(C(=O)NC3CC3)CC(=O)N(Cc3ccccc3Cl)[C@@H]2c2ccc(CO)cc2I)cc1 1.13, CC(C)CN1C(=O)[C@@]2(Cc3ccccc31)c1ccccc1C(=O)N(Cc1ccccc1C(F)(F)F)[C@H]2c1ccc(CO)cc1 -0.416, CCCN1C(=O)[C@]2(Cc3ccccc3)N=C(c3ccc(OCCCO)cc3)O[C@@H]2c2ccccc21 -1.11, C[C@]1(C(=O)NC2CC2)c2ccccc2C(=O)N(Cc2ccc(OC(F)(F)F)cc2)[C@H]1c1ccc(CO)cc1 -0.103, NC(=O)NCC#Cc1ccc2c(c1)[C@]1(C(=O)N2)[C@H](C(=O)O)[C@H]2C(=O)O[C@H](c3ccccc3)[C@H](c3ccccc3)N2[C@@H]1c1ccccc1OCCO 0.143, Cc1ccc(S[C@]2(C(=O)NCCN3CCOCC3)CC(=O)N(Cc3ccccc3C(F)(F)F)[C@@H]2c2ccc(CO)cc2I)cc1 4.04, Cc1ccc(S[C@]2(C(=O)NCc3ccccc3)CC(=O)N(C(C)C)[C@@H]2c2ccc(CO)cc2I)cc1 1.95, NC(=O)NCC#Cc1ccc2c(c1)[C@]1(C(=O)N2)[C@H](C(=O)Nc2nc3ccccc3s2)[C@H]2C(=O)O[C@H](c3ccccc3)[C@H](c3ccccc3)N2[C@@H]1c1ccc(O)cc1 -1.58, O=C1NC(=O)C2C1C=CC(C(O)c1ccc(Br)cc1)N2Nc1ccccn1 (stereo unspecified) 0.521, [N-]=[N+]=Nc1ccccc1[C@H]1OC(c2ccc(OCCCO)cc2)=N[C@@]1(CCS(=O)(=O)c1ccccc1)C(=O)N1CCCCC1 -0.993, CC(C)C(CO)N1C(=O)[C@]2(C)C3C(=O)OCCC/C=C\[C@H]3OC23C=CCN(c2ccc(Cl)cc2)C(=O)[C@@H]13 (stereo partly specified) 1.11, C=C[C@@H](C)[C@H](OC(=O)Nc1ccc(SC)cc1)c1ccc(OCCO)cc1 -0.97, [N-]=[N+]=NCc1ccccc1C[C@@]1(C(=O)NCCN2CCOCC2)N=C(c2ccc(OCCCO)cc2)O[C@@H]1c1ccccc1N=[N+]=[N-] -1.46, CC(=O)N1Cc2ccccc2C[C@]2(N=C(c3ccc(OCCCO)cc3)O[C@@H]2c2ccccc2)C1=O 2.08, O=C1c2ccccc2[C@](Cc2ccccc2I)(C(=O)NCCN2CCOCC2)[C@H](c2ccc(CO)cc2)N1Cc1ccccc1 0.413, Cc1ccc(S[C@]2(C(=O)NC(C)C)CC(=O)N(Cc3ccccc3C(F)(F)F)[C@@H]2c2ccc(CO)cc2I)cc1 1.12, CCOC(=O)[C@H]1C/C=C/C[C@H](C(=O)OCC)C(=O)O[C@H]2[C@@H](OC)O[C@H](CO)[C@@H](OC(=O)Nc3ccc(OC)cc3)[C@@H]2OC1=O 0.106, C[C@]1(C(=O)NCCN2CCOCC2)c2ccccc2C(=O)N(Cc2ccc(OC(F)(F)F)cc2)[C@H]1c1ccc(CO)cc1 -0.51, C=CC[C@]1(C(=O)N(C)C)N=C(c2ccc(OCCCO)cc2)O[C@H]1c1ccccc1N=[N+]=[N-] -1.23, COc1ccc([Si](C)(C)[C@H]2[C@H](CCO)O[C@@]3(C(=O)N(Cc4cccc(N5CCCCC5=O)c4)c4ccccc43)[C@@H]2C)cc1 -1.82, C=CC[C@H](OC(=O)Nc1ccc(OC)cc1)c1ccc(O)c2ccccc12 5.57, CC(C)N1CC=CC23O[C@@H]4C=CCOC(=O)[C@@H]4[C@H]2C(=O)N(C(C)CO)[C@@H]3C1=O (stereo partly specified) -0.544, COCCOC(=O)N1C(=O)[C@@]2(c3cc(C#CCNC(N)=O)ccc31)[C@H](C(=O)N1CCCCCCC1)[C@H]1C(=O)O[C@H](c3ccccc3)[C@H](c3ccccc3)N1[C@@H]2c1ccc(O)cc1 -0.333, COc1ccc(C(O)C2C=CC3C(=O)N(c4ccccc4)C(=O)C3N2Nc2ccccc2)cc1OCc1ccccc1 (stereo unspecified) 0.414, C=CC[C@@H](OC(=O)Nc1ccc(OC)cc1)c1ccc(OCCO)cc1 0.0646, O=C1O[C@@H](c2ccccc2)[C@@H](c2ccccc2)N2[C@@H](c3ccc(O)cc3)[C@]3(C(=O)Nc4ccccc43)[C@@H](C(=O)Nc3nc4ccccc4s3)[C@H]12 -0.0768, COCCCNC(=O)[C@]1(Cc2ccccc2N=[N+]=[N-])N=C(c2ccc(OCCCO)cc2)O[C@@H]1c1ccccc1N=[N+]=[N-] -1.98
